In all, about 310,000 compounds went through this assay and about 14,000 (4.5%) showed an effect of 50% or more. The effect is printed as a negative number. The sample as a whole holds a higher share of strong results than the screen did.
Molecular target: human ether-à-go-go-related gene (hERG) potassium channel (human, UniProt Q12809)
Experiment: primary screen, population patch clamp on CHO cells stably expressing hERG; higher = less effect of the substance
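Further: peak tail current of the secondary pulse compared with the same well before compound.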

Chain of human ether-à-go-go-related gene (hERG) potassium channel (Q12809 whole entry, looked up): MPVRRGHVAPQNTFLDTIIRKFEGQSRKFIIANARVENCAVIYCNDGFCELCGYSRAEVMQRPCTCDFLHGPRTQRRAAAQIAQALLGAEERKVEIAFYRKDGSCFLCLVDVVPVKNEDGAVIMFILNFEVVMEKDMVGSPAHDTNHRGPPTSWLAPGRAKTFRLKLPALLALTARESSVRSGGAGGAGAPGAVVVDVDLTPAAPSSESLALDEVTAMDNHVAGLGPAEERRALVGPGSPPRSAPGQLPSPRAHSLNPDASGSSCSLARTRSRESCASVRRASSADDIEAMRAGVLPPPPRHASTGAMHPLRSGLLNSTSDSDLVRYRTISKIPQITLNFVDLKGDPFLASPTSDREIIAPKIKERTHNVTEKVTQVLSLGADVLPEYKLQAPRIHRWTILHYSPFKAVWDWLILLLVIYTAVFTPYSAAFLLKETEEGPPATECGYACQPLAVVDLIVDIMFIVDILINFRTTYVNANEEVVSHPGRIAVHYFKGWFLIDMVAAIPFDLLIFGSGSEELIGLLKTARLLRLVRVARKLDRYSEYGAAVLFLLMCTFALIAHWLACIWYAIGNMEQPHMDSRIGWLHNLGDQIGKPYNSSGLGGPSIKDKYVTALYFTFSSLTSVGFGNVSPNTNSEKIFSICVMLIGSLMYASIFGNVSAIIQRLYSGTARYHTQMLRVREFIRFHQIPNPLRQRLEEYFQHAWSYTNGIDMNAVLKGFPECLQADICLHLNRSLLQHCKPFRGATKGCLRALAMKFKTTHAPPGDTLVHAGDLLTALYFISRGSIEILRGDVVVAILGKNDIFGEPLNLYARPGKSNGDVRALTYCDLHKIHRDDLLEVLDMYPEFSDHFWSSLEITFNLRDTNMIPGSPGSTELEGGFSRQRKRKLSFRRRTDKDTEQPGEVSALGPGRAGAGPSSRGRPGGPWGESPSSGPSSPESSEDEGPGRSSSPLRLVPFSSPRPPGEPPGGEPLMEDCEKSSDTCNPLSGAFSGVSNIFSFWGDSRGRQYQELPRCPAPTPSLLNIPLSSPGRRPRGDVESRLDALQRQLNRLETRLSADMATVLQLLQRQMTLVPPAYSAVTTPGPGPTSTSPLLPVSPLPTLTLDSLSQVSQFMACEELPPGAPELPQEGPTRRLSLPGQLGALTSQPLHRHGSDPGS

SMILES	hERG current change (%, negative = inhibition) at 10uM [%]
Cc1ccccc1-n1c(C)c(C#N)c(=O)c(-[n+]2ccccc2)c1[S-]	23.4
O=C(CN1CCC(n2nnc3cc(C(F)(F)F)ccc32)CC1)NCc1cccs1	-74.5
CCOc1ccc(CN2CCN(Cc3c(C)nn(CC)c3C)CC2CCO)cc1 (stereo not shown)	-45
O=C1C=C(c2ccc(-c3ccccc3)cc2)C[C@@H](c2ccc(Cl)cc2)C1	21.8
COc1ccc(-c2nc3ccccc3o2)cc1NC(=O)c1ccc(Br)o1	4.92
CCOc1ccc2c(c1)C(N(CCN1CCOCC1)C(=O)Nc1ccc(OC)cc1OC)CC(C)(C)O2 (stereo not shown)	-51.9
Cc1cc2cc(CNC(=O)c3ccc4c(c3)OCO4)ccc2[nH]1	-1.85
CCc1nn(CCCC(=O)NCc2ccc(OC(C)C)cc2)c(=O)c2cc3occc3n12	-54.4
Cc1ccc2nc3c(c(N)c2c1)CCN3c1ccccc1.O=C(O)C(=O)O	-35.4
OC(COc1ccccc1)CN(Cc1ccccc1)CC(O)COc1ccccc1 (stereo not shown)	-9.08
CC1Sc2ccc(S(=O)(=O)NCCc3ccccc3)cc2NC1=O (stereo not shown)	12.5
COc1ccc(OCCOC(=O)c2cc(S(=O)(=O)N3CCOCC3)c(Cl)cc2Cl)cc1	-17.7
CN1CCN(Cc2nc3c(c(=O)[nH]c(=O)n3C)n2CCc2ccccc2)CC1	-28.1
O=C(COc1ccc(Cl)cc1)N1CCN(S(=O)(=O)c2ccc(Cl)cc2)CC1	-11.9
COc1cccc(OCC(O)CN2CCN(c3ccccn3)CC2)c1.Cl (stereo not shown)	-12.7
CC(C)N1CCC(N2CCN(Cc3cccc4nonc34)CC2CCO)CC1 (stereo not shown)	3.08
CC(C)CN(C(=O)c1ccc(N2CCCC2=O)cc1)c1c(N)n(Cc2ccccc2)c(=O)[nH]c1=O	19.6
Cc1ccc2nc(Nc3ccccc3O)nc(-c3ccccc3)c2c1	14.3
CC(C)(O)C#Cc1ccc(C(=O)N2CCN(c3ccc([N+](=O)[O-])cc3)CC2)cc1	-70.4
CN(CCOc1ccccc1)CC(O)COc1ccccc1 (stereo not shown)	10.8
CC(C)[C@H](NC(=O)c1ccccc1)C(=O)OCC(=O)c1ccc2c(c1)NC(=O)CO2	-26.3
Cc1cc(Cl)ccc1OCC(=O)N/N=C1\CCCc2ccccc21	-0.309
CCOC(=O)C1(Cc2ccc(Cl)cc2)CCN(CCCn2cccn2)CC1	-74.8
COc1ccccc1N1CCN(Cc2cccc(OC)c2O)CC1	-64.9
Cc1sc2ncnc(N3CCC(C(=O)Nc4ccc(Cl)c(Cl)c4)CC3)c2c1C	-7.26

SMILES	hERG current change (%, negative = inhibition) at 10uM [%]
COc1ccc(OC)c(S(=O)(=O)N2CCN(CC(O)COc3ccccc3)CC2)c1 (stereo not shown)	-34.7
Fc1ccc2c(c1)Sc1ccc(Cl)cc1CC2N1CCN(CCC2OCCO2)CC1 (stereo not shown)	-8.68
Cc1cc(NC(=O)Cn2cnc3c(nnn3-c3cccc(F)c3)c2=O)no1	5.01
CCOc1ccc(CN2CCN(Cc3cnn(CC)c3C)CC2CCO)cc1 (stereo not shown)	-67.8
CC(=O)Nc1ccc(N(C(=O)Cc2cccs2)C(C(=O)NC2CCCC2)c2ccncc2)cc1 (stereo not shown)	9.17
CCN1CCN(CC(O)COc2ccc3c(C)cc(=O)oc3c2)CC1.Cl (stereo not shown)	-0.83
CCn1c(COc2ccc(OC)cc2)nc2ccccc21	-19.8
O=C(c1cccc(Br)c1)N1CCN(C(=O)N2CCOCC2)CC1	10.4
CCOC(=O)N1CCN(CC(O)COc2c(C)cccc2C)CC1.Cl (stereo not shown)	-15.7
Cc1cc[n+](CC(=O)c2ccc3c(c2)OCCO3)cc1.[Br-]	-22.2
COc1ccc2[nH]c(=O)c(CN(Cc3cccs3)C(=S)Nc3ccccc3)cc2c1	16.7
NC(=O)CSc1nnc(-c2cnccn2)n1Cc1ccco1	7.06
O=C(C1CCN(S(=O)(=O)c2cnc[nH]2)CC1)N1CCN(c2ccc([N+](=O)[O-])cc2)CC1	-1.78
Cc1ccc(S(=O)(=O)n2[nH]c(=O)cc2NC(=O)c2cccs2)cc1	-0.667
Nc1nc(CCl)nc(Nc2ccccc2)n1	20.7
O=C(NCCc1cccnc1)C1CCC(=O)N(CCc2cccc(F)c2)C1 (stereo not shown)	7.99
COc1cccc2cc(C(=O)NCCN3CCOCC3)c(=O)oc12	12.9
COc1ccccc1CNC(=O)C(=O)NCC1OCCN1C(=O)c1cccs1 (stereo not shown)	3.96
COc1ccc(N2CCN(C(=O)c3cccc(NC(=O)c4ccco4)c3)CC2)cc1	-43.8
CCCCc1ccc(S(=O)(=O)NC2CCS(=O)(=O)C2)cc1 (stereo not shown)	-2.26
CCN(CC)CCOC(=O)C(c1ccccc1)c1ccccc1.Cl	-52.2
COc1ccc(N2CCN(C(=O)c3ccc(SC)cc3OC)CC2)cc1	-55.3
O=C(c1ccc(C#Cc2ccccc2)o1)N1CCN(c2ccccn2)CC1	-6.76
CCc1nnc(NC(=O)C2CCN(c3cnccn3)CC2)s1	4.24
Cc1ccc(S(=O)(=O)N2CCN(C(=O)c3ccc([N+](=O)[O-])cc3)C2)cc1	-60

SMILES	hERG current change (%, negative = inhibition) at 10uM [%]
CCOc1ccc(S(=O)(=O)N2CCOCC2)cc1NC(=O)CN1C(=O)NC2(CCCC2)C1=O	5.87
O=C(c1ccc(N2CCOCC2)c([N+](=O)[O-])c1)N1CCN(S(=O)(=O)c2cccs2)CC1	-47.3
COc1ccc2sc(N(CCCN(C)C)C(=O)c3ccc(C(=O)c4ccccc4)cc3)nc2c1.Cl	-77.3
Cc1c(CNCCC2=CCCCC2)c(C(=O)O)c(C)n1Cc1ccccc1	-13.3
Cc1cc2c(sc3c(C)ccc(C)c32)c(C)n1.Cl	3.48
O=C(C1CCN(S(=O)(=O)c2ccc(Br)s2)CC1)N1CCc2ccccc21	-46.8
CC(=O)Nc1ccc(S(=O)(=O)N2CCN(C(=O)Cc3ccccc3)CC2)cc1	-1.44
CCOC(=O)c1ncn2c1CN(C)C(=O)c1cc(F)ccc1-2	8.55
O=C(Nc1cc(-c2nn(CC(=O)N3CCCCC3)c(=O)c3ccccc23)ccc1N1CCOCC1)c1ccc(Cl)cc1	-52.6
CC(Oc1ccc(Cl)cc1)c1ccnn1S(=O)(=O)c1ccccc1 (stereo not shown)	5.02
O=C(N/N=C/c1ccccc1C(=O)O)c1ccncc1	18.3
O=C(Nc1ccc(N2CCN(C(=O)c3ccccc3)CC2)c(Cl)c1)c1cccnc1	-31.2
c1ccc(CSc2nnc(-c3ccccn3)n2-c2ccccc2)cc1	-10.6
CC1CCN(CC(O)COc2ccc(C(=O)c3ccccc3)cc2)CC1 (stereo not shown)	-67.4
COc1ccc(-n2nnnc2CNC(=O)C(=O)c2c[nH]c3ccccc23)cc1	6.27
COc1ccccc1-c1nnc(SCC(=O)NCc2ccco2)n1N	17.2
CN(CC(=O)Nc1ccccc1Cl)C(=O)COC(=O)Cc1ccc(F)cc1	1.33
OC(CNCCCCNCC(O)C(F)(F)F)C(F)(F)F (stereo not shown)	19.8
O=C(Nc1ccc(-n2cnnn2)cc1)C1CCCN1C(=O)NC1CCCCC1 (stereo not shown)	-63.3
COc1ccc(S(=O)(=O)Cc2ccc(C(=O)NCCc3ccc(S(N)(=O)=O)cc3)o2)cc1	10.1
NC(=O)CC(NC(=O)c1cccc(Br)c1)c1ccc(N2CCN(c3ccc(F)cc3)CC2)c([N+](=O)[O-])c1 (stereo not shown)	-2.08
CSc1ccc(C(=O)C2CCCN(C(=O)c3ccc4c(c3)OCO4)C2)cc1 (stereo not shown)	-34
O=C(Nc1nccs1)c1ccc(COc2ccccc2Br)o1	-6.85
O=C(Nc1cc(Cl)ccc1C(=O)O)c1ccc(CN2C(=O)c3ccccc3C2=O)cc1	20.7
OC(CNCCNc1ncccc1C(F)(F)F)COc1ccc(F)cc1 (stereo not shown)	-72

SMILES	hERG current change (%, negative = inhibition) at 10uM [%]
O=C(N/C(=C\c1ccc(Br)cc1)C(=O)N1CCCC1)c1ccccc1F	-71.8
N#CCC(=O)N/N=C/c1ccc(OCc2ccccc2)cc1	11.3
O=C(N/C(=C/c1cccnc1)C(=O)N1CCOCC1)c1ccco1	6.59
COc1ccccc1C(=O)C1CCCN(Cc2ccc3c(c2)OCCO3)C1 (stereo not shown)	-40.5
Cc1sc2ncnc(NCc3cccnc3)c2c1C	-55
CNC(=O)C1CCN(S(=O)(=O)c2c(C)noc2/C=C/c2ccccc2F)CC1	11.4
CCOC(=O)N1CCC(N2Cc3cccc(C(=O)Nc4c(C)cccc4CC)c3C2=O)CC1	-77.1
COc1ccc(N2CCN(C(=O)c3ccc(C)c(NC(=O)c4ccco4)c3)CC2)cc1	-74.8
COc1cc(Cl)c(CN2CCCC(CO)(Cc3ccccc3F)C2)cc1OC (stereo not shown)	-20.1
Cc1cccc(CN2CCN(Cc3ccc4nonc4c3)CC2CCO)n1 (stereo not shown)	-35.6
COc1ccc(OCC(=O)N2CCN(C(=O)c3ccc([N+](=O)[O-])cc3)CC2)cc1	-67.2
CCOC(=O)c1c(NC(=O)CSc2nnc(CN3CCOCC3)n2C)sc2c1CCCC2	-30
CC(NC(=O)COc1ccccc1)C(c1ccccc1)N1CCN(C)CC1 (stereo not shown)	-9.29
Cl.OC(CN1CCCCC1)Cn1c(C(F)(F)F)nc2ccccc21 (stereo not shown)	4.06
COCCNC(=O)/C(C#N)=C/c1ccc(N2CCOCC2)o1	9.87
COc1ccc(NC(=O)c2sccc2-n2cccc2)cc1	3.64
Cc1nn(Cc2cccc(C(=O)N3N=C(C(F)F)CC3(O)C(F)F)c2)c(C)c1[N+](=O)[O-] (stereo not shown)	-19.6
Cc1ccccc1C(=O)NC1CCN(CC(=O)Nc2ccc3c(c2)OCO3)CC1	-47.3
CCOc1ccc(NC(=O)NCCN2CCN(c3ccccc3F)CC2)cc1	-62.3
CCOc1ccc(CN(C)C(=O)CCNC(=O)c2ccco2)cc1	1.35
O=C(CSc1nnc(-c2ccco2)o1)NCC(=O)c1ccccc1	-4.72
CCCN1CCC(=O)N([C@H](CSc2ccc(OC)cc2)CC(C)C)CC1	-70.8
